# Results reported in PubChem BioAssay AID651702 (NMMLSC, 2012).
# Among all 360,000 compounds or so, about 2,400 (0.67%) were called active.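 How the source made its calls: active means inhibition above about 55% (limit read from the data); inconclusive means no clear call, values can overlap the other calls; inactive means the rest.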 This excerpt belongs to a sample that is enriched for actives.
# Test: LAMP-1 surface exposure blockers, TALL-104 cells – cell-based, flow cytometry, MLPCN library, primary screen (AID 651702)
# Details: TALL-104 LAMP-1 surface exposure, at 10 µM, active compounds read high, cells stimulated with thapsigargin and PMA
row,Compound,inhibition
1,CN1C(C(=O)NCC2CC2)CC2Cn3c(nc4ccccc43)C21 (stereo not given),-1.8% (inactive)
2,O=c1cc(CO)oc(C(Nc2cccc(C(F)(F)F)c2)c2ccccn2)c1O (stereo not given),1.7% (inactive)
3,COc1cc(OC)c(C(=O)OC(C)C(=O)Nc2cc(C(F)(F)F)ccc2Cl)cc1OC (stereo not given),0.8% (inactive)
4,CS(=O)(=O)N(CC(O)Cn1c2ccccc2c2ccccc21)c1cccc2ccccc12 (stereo not given),86.5% (active)
5,CCN(CC)S(=O)(=O)c1ccc(NC(=O)CN(c2cccc(F)c2)S(C)(=O)=O)cc1,-6% (inactive)
6,CC1=NOC(=O)/C1=C\c1ccccc1,-7.3% (inactive)
7,Nc1nc(SCc2ccc([N+](=O)[O-])cc2)c2ncn(C3OC(CO)C(O)C3O)c2n1 (stereo not given),-2.7% (inactive)
8,C=C(C)CNC(=S)Nc1ccc(S(=O)(=O)Nc2cnc3ccccc3n2)cc1,9.1% (inactive)
9,C=CCn1c(CCNC(=O)c2ccccc2F)nnc1SCC(=O)Nc1ccc(OC)cc1,-1.4% (inactive)
10,COc1ccccc1CN1CCN(C(c2ccccc2)c2ccccc2)CC1,69.5% (active)
11,CCOc1ccc(NS(=O)(=O)c2ccc(C(=O)NCC(c3ccccc3OC)N3CCCC3)cc2)cc1 (stereo not given),-1.8% (inactive)
12,Cc1cccc(C)c1NC(=O)C(Cl)C(=O)c1ccccc1 (stereo not given),72.7% (active)
13,CC1CCCCC1NC(=O)Cn1c(=O)cnc2ccccc21 (stereo not given),25.2% (inactive)
14,Brc1cc(Br)c(Oc2cc(Br)c(Br)cc2Br)cc1Br,0.4% (inactive)
15,CCOc1cnc(-c2c(-c3ccccc3Cl)noc2C)o1,1.2% (inactive)
16,O=C(CCCN1CCc2[nH]c3ccc(F)cc3c2C1)c1ccc(F)cc1,38.3% (inactive)
17,CCCCc1ccc(NC(=S)NCCCN2CCOCC2)cc1,67% (active)
18,CC1(C2CC2)NC(=O)N(CC(=O)N2CCN(c3ccccc3F)CC2)C1=O (stereo not given),2% (inactive)
19,COc1cccc2oc(CCc3ccccc3)cc(=O)c12,-4.5% (inactive)
20,CC(C)(C)NS(=O)(=O)CC12CCC(CC1=O)C2(C)C (stereo not given),-2.4% (inactive)
21,Cc1cnc(C(=O)OCC(=O)N2CCc3ccccc32)cn1,0.3% (inactive)
22,C/C(=N\NC(=O)c1ccc(C)cc1)C1C(=O)c2ccccc2C1=O,-2.2% (inactive)
23,NNC(=O)C1CC(O)CN1S(=O)(=O)c1ccc(Cl)cc1 (stereo not given),-0.1% (inactive)

row,Compound,inhibition
1,CC(C)CCN1CCN=C1N(C)C,-1.5% (inactive)
2,CN(c1ccccc1)S(=O)(=O)c1ccc(C(=O)NCc2cccnc2)cc1,-0.5% (inactive)
3,Cc1nn(-c2ncc(C(F)(F)F)cc2Cl)c(=O)n1-c1ccccc1,-0.5% (inactive)
4,COc1ccc(NC(=O)C2=CC(c3ccc(OC)c(OC)c3)=NS(=O)(=O)N2C)cc1,-5.8% (inactive)
5,CC1CCCN(S(=O)(=O)c2ccc(N(C(=O)c3cnccn3)C(C(=O)NC3CCCCC3)c3cccs3)cc2)C1 (stereo not given),0.9% (inactive)
6,Cn1c(C(=O)N2CCCC(C(=O)NCc3ccccc3)C2)cc2sccc21 (stereo not given),-4.6% (inactive)
7,Cn1c(=O)c([N+](=O)[O-])c(Oc2ccccc2)c2ccccc21,-0.7% (inactive)
8,CC(=O)C[C@@H](O)CC(=O)[C@H]1OC(=O)CCCCCCc2ccccc21,58.1% (active)
9,COc1cccc(OC)c1C(=O)N1CCN(Cc2ccccc2F)CC1,0.4% (inactive)
10,Cc1cccc(C)c1NC(=O)N1CC(C)OC(C)C1 (stereo not given),-0.4% (inactive)
11,Cc1cc(C)cc(NC(=S)NCCCN2CCOCC2)c1,-0.8% (inactive)
12,CCOC(=O)N1CCN(c2cc(C)c([N+](=O)[O-])cc2F)CC1,-1% (inactive)
13,COc1ccc(S(=O)(=O)N2CCN(CC(=O)N3CCOCC3)CC2)cc1OC,-0.5% (inactive)
14,CCOc1cc(/C=N/NC(=O)c2c(C)nc3ccc(Cl)cn23)ccc1O,3.8% (inactive)
15,CCOC(=O)CSc1nc2c(sc(=S)n2CCc2ccccc2)c(=O)n1Cc1ccco1,55.7% (active)
16,CCOC(=O)C1=C(C)NC2=C(C(=O)CC(C)(C)C2)C1c1ccsc1 (stereo not given),0.2% (inactive)
17,COc1ccc(Oc2cn[nH]c2-c2ccc(OC)cc2O)cc1,60.1% (active)
18,CC(=O)Nc1ccc(-c2csc(NC(=O)Nc3ccccc3)n2)cc1,104% (active)
19,COC(=O)[C@H](Cc1ccccc1)NC(=O)[C@@H]1C[C@H]1[C@@H](NC(=O)OCc1ccccc1)c1ccccc1,106% (active)
20,COc1ccc(CCNC(=O)COC(=O)c2cc(=O)c3ccccc3o2)cc1,-2.7% (inactive)
21,CCc1cc(C(=O)N(CC)CC(=O)Nc2c(F)cccc2F)sc1C,18.1% (inactive)
22,CCOC(=O)[C@H]1[C@H]2COc3cc(OC)ccc3[C@@H]2N2C(=O)N(c3ccc(Br)cc3)C(=O)[C@@]12C,-15.5% (inactive)
23,COc1ccc(NS(=O)(=O)c2cc(NC(=O)CC(=O)c3ccc([N+](=O)[O-])cc3)ccc2C)cc1,-16.7% (inactive)

row,Compound,inhibition
1,CCc1oc(-c2ccc(OC)cc2)c(C(=O)OCCCCCO)c1C(C)OCCO (stereo not given),3.7% (inactive)
2,COc1ccccc1C1=Nc2cccc3cccc(c23)N1,65.7% (active)
3,CCCCC(CC)CNCc1cccn1CCN1CCOCC1 (stereo not given),19.8% (inactive)
4,Cc1c(Cl)cccc1NC(=O)CCC(=O)N/N=C/c1ccco1,4.7% (inactive)
5,COc1ccc(NC(=O)/C(Cl)=C(/Cl)S(=O)Cc2ccc(C)cc2)cn1 (stereo not given),103% (active)
6,O=S(=O)(c1cccc2nonc12)N1CCN(c2cccc(Cl)c2)CC1,-11.1% (inactive)
7,COc1ccc(/C=C(\C#N)c2c[nH]c3ccccc23)cc1,90.4% (active)
8,CCOc1ccc(OCC)c(NC(=O)CSc2nnc(Cn3cnc4ccccc43)n2C)c1,0.1% (inactive)
9,COC(=O)c1ccc(COC(=O)c2cnc(Cl)c(Cl)c2)cc1,-4.5% (inactive)
10,CC(C)Cn1cnc2c(SCc3ccc(Cl)cc3)nc(N)nc21,90.1% (active)
11,COc1ccccc1N1CCN(c2nc(C)cc(=O)[nH]2)CC1,0.2% (inactive)
12,COc1cccc(NC(=O)C2CCCN2C(=O)OCc2ccccc2)c1 (stereo not given),-0.8% (inactive)
13,CC1C(=O)Nc2ccccc2N1C(=O)c1ccc(F)cc1F (stereo not given),-3.6% (inactive)
14,CN1CCN(C2Cc3ccc(Cl)cc3Sc3ccc(F)cc32)CC1 (stereo not given),63.7% (active)
15,O=C(O)C1CCN(c2ccc([N+](=O)[O-])cc2[N+](=O)[O-])CC1,-1.4% (inactive)
16,COc1ccc(CN(C)C(=O)c2cc(-c3ccc(C)cc3C)nc3ccccc23)c(OC)c1OC,19.4% (inactive)
17,CCOc1cc(CN2CCCC(CO)(Cc3ccc(F)cc3F)C2)ccc1OC (stereo not given),11.4% (inactive)
18,COc1ccc(N=Nc2c(-c3ccc(OC)cc3)[nH]oc2=O)cc1,-8.4% (inactive)
19,Cc1ccc(N(CC(=O)Nc2cc(C)cc(C)c2)S(=O)(=O)c2cccc3nonc23)cc1,2.1% (inactive)
20,COc1cc(NC(=O)COC(=O)c2cc(S(=O)(=O)N3CCOCC3)ccc2F)cc(OC)c1,-1.4% (inactive)
21,Cc1ccccc1CSCCNC(=O)c1ccc(N(C)S(=O)(=O)c2ccccc2)cc1,6.2% (inactive)
22,COc1ccc(/C=C/c2nnc(NC(=O)C(C)C)s2)cc1,2% (inactive)
23,CCCCCC(O)(CCN1CCCCC1)c1ccccc1 (stereo not given),1.7% (inactive)

row,Compound,inhibition
1,CCCC(=O)Nc1nc2ccc(NC(=O)c3c(F)c(F)c(OC)c(F)c3F)cc2s1,68.7% (active)
2,CN(C)c1ccc(N/C=C/C(=O)C(F)(F)F)cc1,0.5% (inactive)
3,COc1ccc(Br)cc1CN(C)CC(=O)Nc1cc([N+](=O)[O-])ccc1OC,0.6% (inactive)
4,Cc1ccccc1CN1C[C@@H]2C[C@@H](c3ccc4nsnc4c3)N3CCC[C@@]23C1=O,-2.3% (inactive)
5,COc1ccc(CC(N)c2csc(NC(=O)Nc3ccc(C(C)C)cc3)n2)cc1 (stereo not given),67.4% (active)
6,CN1CCN(NC(=O)Nc2ccc(Br)cc2)CC1,-2% (inactive)
7,Cc1cccc(-c2ncc(CN3CCC(CO)(CCCc4ccccc4)CC3)cn2)c1,2.3% (inactive)
8,Cc1ccccc1OS(=O)(=O)c1cccc([N+](=O)[O-])c1,-1.4% (inactive)
9,Cc1cc(C)cc(NC(=O)NC2CCN(CC(=O)Nc3cccc(Cl)c3C)CC2)c1,9.3% (inactive)
10,Cc1cc(C)cc(N(CC(=O)NCCSCc2ccco2)S(C)(=O)=O)c1,-4.7% (inactive)
11,Cc1cc2nc3n(c2cc1C)CC1CC(C(=O)NCCC(C)C)N(C)C31 (stereo not given),-4.6% (inactive)
12,CC[C@@H]1CC2=C(C(=O)OC(C)(C)O2)[C@@H](CC)O1,-0.8% (inactive)
13,CCCCCn1nnnc1-c1nc2cc3ccccc3cc2[nH]c1=O,56.3% (active)
14,COC(=O)COc1ccc(C2NC(=O)NC(C)=C2C(=O)NCc2ccccc2)cc1OC (stereo not given),-3.7% (inactive)
15,Cc1ccccc1C(OCC(O)CN1CCCCC1CCO)c1ccccc1 (stereo not given),-0.9% (inactive)
16,Cc1ccc(NC(=S)N2CCCC(c3ccccc3)=N2)cc1,2.5% (inactive)
17,CC1CCCC(C)N1C(=O)CSc1nnnn1C1CCCC1 (stereo not given),-4% (inactive)
18,O=C(CS(=O)(=O)c1cn(Cc2ccc(Cl)cc2)c2ccccc12)N1CCOCC1,-1.9% (inactive)
19,COc1ccccc1Nc1nnc(SC(C)C(=O)NC2CC2)s1 (stereo not given),1.8% (inactive)
20,COc1ccc(CC(=O)N[C@@H]2c3cc(OC)c(OC)cc3C[C@H]2OCc2ccccc2)cc1,-2.2% (inactive)
21,COc1ccc([C@H]2CC(=O)C=C(c3ccc(OC(F)(F)F)cc3)C2)cc1OC,-1.8% (inactive)
